Experimental data taken from PubChem BioAssay (Tox21).
Results filed as inconclusive are left out. Calls of active or inactive are those of the source. Unless noted, calls come from the whole dose curve; as a rule, active = well fitted curve in the direction sought with a large enough effect in the repeat runs; inconclusive = weak or mixed curves; inactive = no such curve, though single readings can be large; an effect the other way counts as inactive or inconclusive.

What was measured:
[1] = qHTS assay to identify small molecule agonists of the hypoxia (HIF-1) signaling pathway - cell viability counter screen (AID 1224844; calls by dose curve; note: nearly all actives have a fitted effect of over 50% in size)
How it was run: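 Cytotoxicity was measured in parallel with the HRE-driven beta-lactamase readout: after 17 hrs of compound exposure at 37C, HRE-bla ME-180 cells received CellTiter-Glo and luminescence was recorded 30 min later.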

[2] = qHTS assay to identify small molecule agonists of H2AX (AID 1224845; active = well fitted activation curve with a large enough effect in the signal ratio in the repeat runs, not every such curve was filed as active; the % refers to the signal ratio)
How it was run: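 Wild-type CHO-K1 cells, plated overnight, exposed 3hr at 37C to 15 concentrations (0.76% DMSO final). Lysed, then HTRF anti-pH2AX (S139) cryptate and anti-H2AX-d2 antibodies, 24 hr room temperature; 665/620 nm emission read.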

[3] = qHTS assay to identify small molecule agonists of the hypoxia (HIF-1) signaling pathway (AID 1224846; active = well fitted activation curve with a large enough effect in the signal ratio in the repeat runs, not every such curve was filed as active; the % refers to the signal ratio)
How it was run: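 Compounds from the Tox21 10K library, dissolved in DMSO, are tested for induction of a hypoxia response element–controlled beta-lactamase reporter in ME-180 cells. Exposure lasts 17 hrs at 37C after a 5 hr settling period, followed by CCF4-AM FRET substrate.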

[4] = qHTS assay to identify small molecule agonists of H2AX - cell viability counter screen (AID 1224847; calls by dose curve; note: top concentration of the series differs between compounds; nearly all actives have a fitted effect of over 30% in size)
How it was run: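 Viability of CHO-K1 (wild type) cells after 3 hr compound exposure was measured by CellTiter-Glo luminescence.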

[5] = qHTS RealTime-Glo MT Cell Viability Assay in HepG2 cells - 24 hour (AID 1224867); note: nearly all actives have a fitted effect of over 50% in size
How it was run: (§1)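 Tox21 10K library screened in qHTS format on HepG2 cells carrying RealTime-Glo reagents. Compounds were added after a 5 h preincubation, and the luminescent signal from continuous culture was measured repeatedly during 40 h treatment.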

[6] = qHTS RealTime-Glo MT Cell Viability Assay in HEK293 cells - 32 hour (AID 1224868); note: top concentration of the series differs between compounds; nearly all actives have a fitted effect of over 50% in size
How it was run: (§2)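 Luminescence generated by NanoLuc from substrate produced by living HEK293 cells served as the viability signal. Each value reflects the reading at its stated time point during continuous 40 h compound exposure at 37 C.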

[7] = A CellTox Green Cytotoxicity Assay to monitor cytotoxicity in HEK293 cells - 0 hour (AID 1224869); note: nearly all actives have a fitted effect of over 50% in size
How it was run: (§3)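 Cells (HEK293, 600/well) and dye reagent are dispensed together. After 5 h at 37 C, 23 nL compound is pinned in. Plates stay at 37 C for 40 h with fluorescence read at 0h, 8h, 16h, 24h, 32h and 40h.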

[8] = qHTS RealTime-Glo MT Cell Viability Assay in HepG2 cells - 40 hour (AID 1224870); note: nearly all actives have a fitted effect of over 50% in size
How it was run: (§4)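 HepG2 cells (600/well) mixed with RealTime-Glo MT reagent, settled 5 h at 37 C/5% CO2 before compound addition. Nonlytic NanoLuc luminescence from viable-cell prosubstrate reduction read repeatedly during 40 h treatment at 37 C.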

[9] = A CellTox Green Cytotoxicity Assay to monitor cytotoxicity in HEK293 cells - 40 hour (AID 1224871); note: nearly all actives have a fitted effect of over 45% in size
How it was run: as §3

[10] = qHTS RealTime-Glo MT Cell Viability Assay in HepG2 cells - 8 hour (AID 1224873); note: nearly all actives have a fitted effect of over 55% in size
How it was run: as §4

[11] = qHTS RealTime-Glo MT Cell Viability Assay in HEK293 cells - 40 hour (AID 1224874); settings: RealTime-Glo luminescence; max response: active compounds read low; note: nearly all actives have a fitted effect of over 50% in size
How it was run: (§5)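 Real-time viability in HEK293: signal arises when living cells convert a prosubstrate for NanoLuc in the medium, so luminescence tracks viable cell number. Compound (23 nL, DMSO) added 5 h post-seeding; kinetic reads at 0–40 h, 37 C.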

[12] = A CellTox Green Cytotoxicity Assay to monitor cytotoxicity in HEK293 cells - 24 hour (AID 1224875); note: series mostly up to about 77 µM; nearly all actives have a fitted effect of over 45% in size
How it was run: as §3

[13] = qHTS RealTime-Glo MT Cell Viability Assay in HepG2 cells - 32 hour (AID 1224877); note: nearly all actives have a fitted effect of over 55% in size
How it was run: as §1

[14] = A CellTox Green Cytotoxicity Assay to monitor cytotoxicity in HepG2 cells - 24 hour (AID 1224878); note: nearly all actives have a fitted effect of over 45% in size
How it was run: (§6)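 Cells and non-lytic dye reagent are dispensed together (600 HepG2 cells/well) and incubated 5 h before DMSO compound transfer. Kinetic fluorescence is then recorded in the same wells during 40 h at 37 C.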

[15] = A CellTox Green Cytotoxicity Assay to monitor cytotoxicity in HepG2 cells - 40 hour (AID 1224879); note: nearly all actives have a fitted effect of over 40% in size
How it was run: as §6

[16] = qHTS RealTime-Glo MT Cell Viability Assay in HEK293 cells - 16 hour (AID 1224872)
How it was run: as §2

[17] = qHTS RealTime-Glo MT Cell Viability Assay in HEK293 cells - 0 hour (AID 1224880); note: top concentration of the series differs between compounds; nearly all actives have a fitted effect of over 45% in size
How it was run: as §5

[18] = A CellTox Green Cytotoxicity Assay to monitor cytotoxicity in HepG2 cells - 16 hour (AID 1224876); note: nearly all actives have a fitted effect of over 45% in size
How it was run: as §6

[19] = qHTS assay to identify small molecule antagonists of the estrogen related receptor (ERR) signaling pathway from Tox21 library (AID 1224848); note: nearly all actives have a fitted effect of over 50% in size
How it was run: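 Quantitative high-throughput format: ERR reporter cells (2,000/well) pre-incubated 6 h, treated 18 h at 37 C with compounds in DMSO alongside positive and negative controls, then read by ONE-Glo luminescence.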

[20] = qHTS assay to identify small molecule agonists of the estrogen related receptor (ERR) signaling pathway from Tox21 library (AID 1224849; calls by dose curve; note: nearly all actives have a fitted effect of over 15% in size)
How it was run: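 Cells carrying the ERR reporter were plated and allowed to settle for 6 h, exposed to library compounds for 18 h at 37 C, then lysed with ONE-Glo and luminescence measured.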
% is set by controls: 0 for no effect and ±100 for the full control effect.

CCCCCCCCCCCCSC
inactive: Potency [1] | Potency [2] | outcome [3] | outcome [4] | outcome [5] | Potency [6] | outcome [7] | Potency [8] | Potency [9] | outcome [10] | max response [11] 0.729% | outcome [12] | Potency [13] | outcome [14] | Potency [15]

CN1C(C)(C)CC(O)CC1(C)C
inactive: Potency [1] | Potency [2] | outcome [3] | outcome [4] | outcome [5] | Potency [6] | outcome [7] | Potency [8] | Potency [9] | Potency [16] | outcome [10] | max response [11] 2.49% | outcome [12] | Potency [13] | outcome [14] | Potency [15] | Potency [17]

O=C(O)CNC(=O)c1ccccc1
inactive: Potency [1] | Potency [2] | outcome [3] | outcome [4] | outcome [5] | Potency [6] | outcome [7] | Potency [8] | Potency [9] | Potency [16] | outcome [10] | max response [11] -1.85% | outcome [12] | outcome [18] | outcome [14] | Potency [15]

CC(C)(C)OC(=O)c1cccc(N)c1
inactive: Potency [1] | Potency [2] | outcome [3] | outcome [4] | outcome [5] | Potency [6] | outcome [7] | Potency [8] | Potency [9] | Potency [16] | max response [11] -10% | outcome [12] | Potency [13] | outcome [14] | Potency [15] | Potency [17]

O=C(O)c1cc(C(=O)O)cc(C(=O)O)c1
inactive: Potency [1] | Potency [2] | outcome [3] | outcome [4] | outcome [5] | Potency [6] | outcome [7] | Potency [8] | Potency [9] | outcome [10] | max response [11] 16.8% | outcome [12] | outcome [18] | Potency [13] | outcome [14] | Potency [15] | Potency [17]

CCCCCCCCCCOc1cc2c(=O)c(C(=O)OCC)c[nH]c2cc1OCC
inactive: activity change, negative = cytotoxicity [1] 1.84% [at 6.97 µM] | activation (H2AX phosphorylation) [2] 0.376% [at 14 µM] | activation [3] 0.236% [at 7.01 µM] | activity change, negative = cytotoxicity [4] 1.5% [at 14 µM] | activity change, negative = cytotoxicity [5] 3.75% [at 6.97 µM] | activity change, negative = cytotoxic [6] 6.41% [at 6.97 µM] | cytotoxicity [7] -0.138% [at 6.97 µM] | cytotoxicity increase [9] 0.78% [at 6.97 µM] | activity change, negative = cytotoxicity [16] -0.329% [at 6.97 µM] | viability change, negative = cytotoxic [10] 8.14% [at 6.97 µM] | max response [11] 4.14% | activity change [12] 2.15% [at 6.97 µM] | cytotoxicity increase [18] 1.94% [at 6.97 µM] | activity change, negative = cytotoxic [13] 0.806% [at 6.97 µM] | cytotoxicity [14] 2.18% [at 6.97 µM] | cytotoxicity increase [15] -5.64% [at 6.97 µM] | activity change, negative = cytotoxicity [17] -0.96% [at 6.97 µM]

CC(=O)Nc1ccc(OCC(O)CNC(C)C)cc1 (stereo unspecified)
inactive: Potency [1] | Potency [2] | outcome [3] | outcome [4] | outcome [5] | Potency [6] | outcome [7] | Potency [9] | Potency [16] | outcome [10] | max response [11] -1.7% | outcome [12] | outcome [18] | Potency [13] | outcome [14]

CC(C)CC(C)(N)C#N (stereo unspecified)
inactive: Potency [1] | Potency [2] | outcome [3] | outcome [4] | outcome [5] | Potency [6] | outcome [7] | Potency [8] | Potency [16] | outcome [10] | max response [11] 5.01% | outcome [12] | outcome [18] | Potency [13] | outcome [14] | Potency [15] | Potency [17]

NC(=O)NC1N=C([O][Al])NC1=O (stereo unspecified)
inactive: Potency [1] | Potency [2] | outcome [3] | outcome [4] | outcome [5] | Potency [6] | outcome [7] | Potency [8] | Potency [9] | outcome [10] | max response [11] 1.53% | outcome [12] | outcome [18] | Potency [13] | outcome [14] | Potency [15]

CC(CC=O)CC(C)(C)C (stereo unspecified)
inactive: Potency [1] | Potency [2] | outcome [3] | outcome [4] | outcome [5] | Potency [6] | outcome [7] | Potency [9] | max response [11] -0.119% | outcome [12] | outcome [18] | Potency [13] | outcome [14] | Potency [15] | Potency [17]

CN(C)CCCN(C)CCCN(C)C
inactive: Potency [1] | Potency [2] | outcome [3] | outcome [4] | Potency [6] | outcome [7] | Potency [8] | Potency [9] | Potency [16] | outcome [10] | max response [11] -6.89% | outcome [12] | outcome [18] | Potency [13] | outcome [14] | Potency [17]

Cc1ccc(C(=O)c2ccc(CC(=O)O)n2C)cc1
inactive: Potency [1] | Potency [2] | outcome [4] | Potency [19] | outcome [20] | outcome [5] | Potency [6] | outcome [7] | Potency [8] | Potency [9] | Potency [16] | max response [11] 1.68% | outcome [12] | Potency [13] | Potency [17]

CC(=O)C1CCCCC1=O (stereo unspecified)
inactive: Potency [1] | Potency [2] | outcome [3] | outcome [4] | Potency [6] | outcome [7] | Potency [8] | Potency [9] | Potency [16] | outcome [10] | max response [11] 15.3% | outcome [12] | outcome [18] | Potency [13] | outcome [14] | Potency [17]

CCOC(=O)COc1cc(-n2ncc(C(F)(F)F)c(C)c2=O)c(F)cc1Cl
inactive: Potency [1] | Potency [2] | outcome [3] | outcome [4] | Potency [6] | outcome [7] | Potency [8] | Potency [9] | max response [11] -4.34% | outcome [12] | outcome [18] | Potency [13] | outcome [14] | Potency [15] | Potency [17]

CCO[Si](OCC)(OCC)c1ccccc1
inactive: Potency [1] | Potency [2] | outcome [3] | Potency [19] | outcome [20] | Potency [6] | outcome [7] | Potency [8] | Potency [9] | Potency [16] | outcome [10] | max response [11] 10.1% | outcome [12] | outcome [18] | Potency [13] | outcome [14] | Potency [15] | Potency [17]
